Data taken from PubChem BioAssay (Tox21).
Records with an inconclusive call do not appear. Calls of active or inactive are those of the source. Unless noted, calls follow the shape of the dose curve; as a rule, active = well fitted curve in the direction sought with a large enough effect in the repeat runs; inconclusive = weak or mixed curves; inactive = no such curve, though single readings can be large; an effect the other way counts as inactive or inconclusive.

How the values were obtained:
[1] = qHTS RealTime-Glo MT Cell Viability Assay in HEK293 cells - 0 hour (AID 1224880); also: top concentration of the series differs between compounds; nearly all actives have a fitted effect of over 45% in size
How it was run: (§1)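 Cells were seeded together with NanoLuc luciferase and a prosubstrate that viable cells reduce to a luciferase substrate. After a 5 h incubation at 37 C/5% CO2, compounds were added and luminescence was measured repeatedly during 40 h of treatment.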

[2] = A CellTox Green Cytotoxicity Assay to monitor cytotoxicity in HEK293 cells - 32 hour (AID 1224881); also: nearly all actives have a fitted effect of over 40% in size
How it was run: (§2)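 Nonlytic real-time cytotoxicity: HEK293 + CellTox Green reagent plated, 5 h preincubation, pintool compound addition (23 nL in DMSO), 37 C for 40 h, fluorescence measured at successive time points.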

[3] = A CellTox Green Cytotoxicity Assay to monitor cytotoxicity in HepG2 cells - 0 hour (AID 1224882); also: nearly all actives have a fitted effect of over 35% in size
How it was run: (§3)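 Read-out is fluorescence of a cyanine dye excluded from live cells that stains DNA of dead HepG2 cells, with signal proportional to cytotoxicity. Plates were read at 0, 8, 16, 24, 32 and 40 h after compound addition.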

[4] = A CellTox Green Cytotoxicity Assay to monitor cytotoxicity in HepG2 cells - 32 hour (AID 1224883); also: nearly all actives have a fitted effect of over 50% in size
How it was run: as §3

[5] = A CellTox Green Cytotoxicity Assay to monitor cytotoxicity in HEK293 cells - 8 hour (AID 1224884); also: nearly all actives have a fitted effect of over 35% in size
How it was run: as §2

[6] = qHTS RealTime-Glo MT Cell Viability Assay in HepG2 cells - 16 hour (AID 1224885); also: nearly all actives have a fitted effect of over 50% in size
How it was run: (§4)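 Viability was tracked continuously by NanoLuc luminescence from prosubstrate reduced by living HepG2 cells, at successive time points over 40 h of compound exposure. Cells with reagent were preincubated 5 h at 37 °C before compound addition.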

[7] = qHTS RealTime-Glo MT Cell Viability Assay in HEK293 cells - 24 hour (AID 1224886); also: top concentration of the series differs between compounds; nearly all actives have a fitted effect of over 50% in size
How it was run: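 Viability tracked continuously by luminescence as live cells reduce a prosubstrate for NanoLuc; HEK293 cells preincubated 5 h, compound-treated at 37 C, and read at 0, 8, 16, 24, 32 and 40 h.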

[8] = qHTS RealTime-Glo MT Cell Viability Assay in HEK293 cells - 8 hour (AID 1224887); also: top concentration of the series differs between compounds; nearly all actives have a fitted effect of over 50% in size
How it was run: as §1

[9] = A CellTox Green Cytotoxicity Assay to monitor cytotoxicity in HEK293 cells - 16 hour (AID 1224888); also: nearly all actives have a fitted effect of over 35% in size
How it was run: as §2

[10] = qHTS RealTime-Glo MT Cell Viability Assay in HepG2 cells - 0 hour (AID 1224889); also: nearly all actives have a fitted effect of over 50% in size
How it was run: as §4

[11] = A CellTox Green Cytotoxicity Assay to monitor cytotoxicity in HepG2 cells - 8 hour (AID 1224890); also: nearly all actives have a fitted effect of over 45% in size
How it was run: as §3

[12] = qHTS assay to identify small molecule antagonists of the estrogen receptor alpha (ER-alpha) signaling pathway using the BG1 cell line in the presence of 0.1 nM 17-beta-estradiol - cell viability counter screen (AID 1259241); also: nearly all actives have a fitted effect of over 40% in size
How it was run: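 Cytotoxicity counter-screen: live-cell protease activity measured by fluorescence (30 min reagent step) in the same wells. Cells were VM7Luc4E2 with endogenous ER-alpha and ERE-driven luciferase, treated 22 hr at 37C alongside 0.1 nM 17beta-estradiol final.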

[13] = qHTS assay to identify small molecule antagonists of the androgen receptor (AR) signaling pathway using the MDA cell line in the presence of 0.5 nM R1881 - cell viability counter screen (AID 1259242); also: nearly all actives have a fitted effect of over 45% in size
How it was run: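 Counter screen for cytotoxicity run in the same wells as the AR antagonist reporter screen: MDA-kb2 cells were treated 16 hr with test compounds and 0.5 nM R1881, then live-cell protease activity was measured by fluorescence.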

[14] = target: Androgen receptor (Homo sapiens) (UniProt P10275); assay: qHTS assay to identify small molecule antagonists of the androgen receptor (AR) signaling pathway using the MDA cell line in the presence of 0.5 nM R1881 (AID 1259243); also: nearly all actives have a fitted effect of over 50% in size
How it was run: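 Luciferase luminescence is the read-out: compounds are tested for suppressing 0.5 nM R1881-driven MMTV reporter activity in MDA-kb2 cells after 16 hr at 37C.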

[15] = target: Estrogen receptor (Homo sapiens) (UniProt P03372); assay: qHTS assay to identify small molecule antagonists of the estrogen receptor alpha (ER-alpha) signaling pathway using the BG1 cell line in the presence of 0.1 nM 17-beta-estradiol (AID 1259244); also: nearly all actives have a fitted effect of over 50% in size
How it was run: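 Cells: VM7Luc4E2, endogenous ER-alpha, 4x ERE-luc stable. Pre-culture 5 d, phenol red-free, charcoal-stripped FBS. Plated 24 h, compound + E2 0.1 nM final, 22 h 37C/5% CO2. Readout ONE-Glo luminescence.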

[16] = qHTS assay to identify small molecule phospholipidosis (PLD) inducers (AID 1259344; active = well fitted curve in the direction sought with a large enough effect; an effect the other way counts as inactive or inconclusive)
How it was run: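 Phospholipidosis is scored by imaging LipidTOX-stained pits in HepG2 cells exposed to compound for 24 h at 37 C; pit counts and integrated intensities per well and per cell serve as outputs.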

[17] = qHTS assay to identify small molecule HDAC inhibitors (AID 1259364); also: top concentration of the series differs between compounds; nearly all actives have a fitted effect of over 45% in size
How it was run: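 Luminescence from a cell-permeant luminogenic class I/II HDAC substrate reports endogenous deacetylase activity in intact HCT-116 cells treated with compounds for 2 h.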

[18] = qHTS assay to identify small molecule HDAC inhibitors - cell viability counter screen (AID 1259365)
How it was run: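 CellTiter-Glo luminescence (30 min, room temperature) reported viability after a 2 h compound exposure at 37 C. Cells: wild-type HCT-116, 1,500 per well, seeded the night before.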

[19] = qHTS assay to identify small molecule agonists of the sonic hedgehog signaling (Shh) pathway - cell viability counter screen (AID 1259366); also: nearly all actives have a fitted effect of over 50% in size
How it was run: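 Cytotoxicity counter screen: CellTiter-Fluor reagent added after 23 h compound exposure, then 1 h at 37C and fluorescence read. Cells were 3T3 Gli1-Luc, seeded 2,000 per well and dosed 4 h post-plating.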

[20] = qHTS assay to identify small molecule antagonists of the sonic hedgehog signaling (Shh) pathway - cell viability counter screen (AID 1259367); also: nearly all actives have a fitted effect of over 55% in size
How it was run: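 Cells: 3T3 Gli1-Luc, 2,000/well, 4 hr pre-incubation. Compounds in DMSO, then conditioned medium. Incubation 24 hr, 37C, 5% CO2. CellTiter-Fluor at 23 hr, 1 hr, fluorescence.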

Measured: Potency

Estrogen receptor (Homo sapiens), sequence (P03372 whole entry, looked up): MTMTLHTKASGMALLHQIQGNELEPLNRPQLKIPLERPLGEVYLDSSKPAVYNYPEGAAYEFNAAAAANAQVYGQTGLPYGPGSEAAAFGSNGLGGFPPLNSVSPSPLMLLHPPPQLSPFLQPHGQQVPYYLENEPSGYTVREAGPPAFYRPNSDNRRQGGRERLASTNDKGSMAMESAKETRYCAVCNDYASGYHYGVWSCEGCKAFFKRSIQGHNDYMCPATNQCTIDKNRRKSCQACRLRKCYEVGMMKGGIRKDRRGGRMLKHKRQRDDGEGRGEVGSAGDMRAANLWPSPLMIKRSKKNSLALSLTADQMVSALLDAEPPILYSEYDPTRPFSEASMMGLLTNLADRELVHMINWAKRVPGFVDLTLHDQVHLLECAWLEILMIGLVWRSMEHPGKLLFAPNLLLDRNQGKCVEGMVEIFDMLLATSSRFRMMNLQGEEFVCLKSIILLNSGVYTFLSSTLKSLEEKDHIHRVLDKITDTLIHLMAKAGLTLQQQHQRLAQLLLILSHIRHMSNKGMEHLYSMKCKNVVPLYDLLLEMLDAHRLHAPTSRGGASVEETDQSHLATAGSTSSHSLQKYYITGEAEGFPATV
Androgen receptor (Homo sapiens), sequence (P10275 whole entry, looked up): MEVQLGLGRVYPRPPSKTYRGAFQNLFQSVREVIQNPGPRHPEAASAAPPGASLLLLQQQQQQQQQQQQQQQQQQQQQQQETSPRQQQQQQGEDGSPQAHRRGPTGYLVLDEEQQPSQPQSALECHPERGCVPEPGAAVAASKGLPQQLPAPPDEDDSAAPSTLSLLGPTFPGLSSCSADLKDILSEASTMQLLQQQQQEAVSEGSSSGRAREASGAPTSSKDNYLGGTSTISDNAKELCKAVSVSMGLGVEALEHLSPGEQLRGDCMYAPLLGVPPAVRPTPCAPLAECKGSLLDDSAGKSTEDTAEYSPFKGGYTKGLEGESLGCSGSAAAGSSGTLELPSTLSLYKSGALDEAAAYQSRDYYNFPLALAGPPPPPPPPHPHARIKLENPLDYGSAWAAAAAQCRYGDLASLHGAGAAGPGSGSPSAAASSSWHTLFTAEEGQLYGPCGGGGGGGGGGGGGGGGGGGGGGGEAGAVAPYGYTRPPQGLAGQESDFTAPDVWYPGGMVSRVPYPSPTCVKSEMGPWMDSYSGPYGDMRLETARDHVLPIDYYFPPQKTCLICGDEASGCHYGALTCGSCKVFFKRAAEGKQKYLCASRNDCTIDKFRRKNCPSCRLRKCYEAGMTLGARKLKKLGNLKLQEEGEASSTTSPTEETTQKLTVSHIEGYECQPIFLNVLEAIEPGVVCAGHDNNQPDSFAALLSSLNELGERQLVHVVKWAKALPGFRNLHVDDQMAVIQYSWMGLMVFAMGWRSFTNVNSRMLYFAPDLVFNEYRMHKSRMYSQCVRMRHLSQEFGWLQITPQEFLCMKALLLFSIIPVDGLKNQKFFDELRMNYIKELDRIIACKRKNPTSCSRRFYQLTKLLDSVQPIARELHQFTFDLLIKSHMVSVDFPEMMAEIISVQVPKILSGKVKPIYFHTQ

N[C@@H]1C[C@H]1c1ccccc1
inactive: [1] | [2] | [3] | [4] | [5] | [6] | [7] | [8] | [9] | [10] | [11] | [12] | [13] | [14] | [15] | [16] | [17] | [18] | [19] | [20]

C=CCC1(C(C)CC)C(=O)NC(=O)NC1=O (stereo not drawn)
inactive: [1] | [2] | [3] | [4] | [5] | [6] | [7] | [8] | [9] | [10] | [11] | [12] | [13] | [15] | [17] | [18] | [19] | [20]

CC(C)C(C)(N)C#N (stereo not drawn)
inactive: [1] | [2] | [3] | [4] | [5] | [6] | [7] | [8] | [9] | [10] | [11] | [12] | [13] | [17] | [18] | [19] | [20]

C[C@@H](N)[C@@H](O)c1ccccc1
inactive: [1] | [2] | [3] | [4] | [5] | [6] | [7] | [8] | [9] | [10] | [11] | [12] | [13] | [16] | [17] | [18] | [19] | [20]

C=C(Cl)CCl
inactive: [1] | [2] | [3] | [4] | [5] | [6] | [7] | [8] | [9] | [10] | [11] | [12] | [13] | [17] | [18] | [19] | [20]

ClCCCCCCCl
inactive: [1] | [2] | [3] | [4] | [5] | [6] | [7] | [8] | [9] | [10] | [11] | [12] | [13] | [17] | [19] | [20]

O=C(Cl)CCl
inactive: [1] | [2] | [3] | [4] | [5] | [6] | [7] | [8] | [9] | [10] | [11] | [12] | [13] | [18] | [19] | [20]

CC(Cl)(Cl)Cl
inactive: [1] | [2] | [3] | [4] | [5] | [6] | [7] | [8] | [9] | [10] | [11] | [12] | [13] | [17] | [18] | [19] | [20]

Nc1c(Cl)c(F)nc(OCC(=O)O)c1Cl
inactive: [1] | [2] | [3] | [4] | [5] | [6] | [7] | [8] | [9] | [10] | [11] | [13] | [14] | [15] | [17] | [18] | [19] | [20]

CCCCOC(C)=O
inactive: [1] | [2] | [3] | [4] | [5] | [6] | [7] | [8] | [9] | [10] | [11] | [13] | [17] | [19] | [20]

O=C(Cl)OCc1ccccc1
inactive: [1] | [2] | [3] | [4] | [5] | [6] | [7] | [8] | [9] | [10] | [11] | [13] | [15] | [17] | [18] | [19] | [20]

ClCCCCl
inactive: [1] | [2] | [3] | [4] | [5] | [6] | [7] | [8] | [9] | [10] | [11] | [12] | [13] | [17] | [18] | [19] | [20]

CCOP(=O)(CN(CCO)CCO)OCC
inactive: [1] | [2] | [3] | [4] | [5] | [6] | [7] | [8] | [9] | [10] | [11] | [12] | [13] | [15] | [17] | [19] | [20]

CCCN1CCC[C@@H]2Cc3[nH]ncc3C[C@H]21
inactive: [1] | [2] | [3] | [4] | [5] | [6] | [7] | [8] | [9] | [10] | [11] | [13] | [15] | [16] | [17] | [18] | [19] | [20]

O=C(O)CBr
inactive: [1] | [2] | [3] | [4] | [5] | [6] | [7] | [8] | [9] | [10] | [11] | [12] | [13] | [17] | [18] | [19] | [20]

CCCC(C)C1(CC)C(=O)N=C(S)NC1=O (stereo not drawn)
inactive: [1] | [2] | [3] | [4] | [5] | [6] | [7] | [8] | [9] | [10] | [11] | [12] | [13] | [16] | [17] | [18] | [19] | [20]

O=C(Cl)C(Cl)(Cl)Cl
inactive: [1] | [2] | [3] | [4] | [5] | [6] | [7] | [8] | [9] | [10] | [11] | [12] | [13] | [15] | [17] | [19] | [20]
